Experimental data taken from PubChem BioAssay (NCI).
About 83,000 compounds went through this panel and 20% of them were active in at least one assay; those are over-represented in the sample as a whole.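 Single-concentration screen, 48 h exposure, 96-well plates. Endpoint: percent growth. Below 10 = active.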 Unmarked numbers belong to inactive results. Calls of active or inactive are those of the source.

Test system: HOP-62 NSCLC
Assay: NCI-60 one-dose screen, 48 h (100 = growth as untreated, 0 = no growth, -100 = all killed)
Details: 10 µM unless noted

Q: For Cc1ccc(Cl)cc1Nc1nc(C(F)(F)F)ccc1C(=O)N/N=C/c1cccnc1, which growth is on record?
A: 29.4%

Q: How did the growth turn out when Fc1ccc(-c2nn(-c3ccccc3)cc2-c2nc3ccccc3o2)cc1 was run?
A: 48.7%

Q: With CCOC(=O)C(=Cc1cccc(Br)c1)C(=O)OCC as the compound, how does the growth read?
A: 85.1%

Q: Which growth does the source give for COc1cccc(NC(=O)Cn2cc(CN3CCN(c4ccnc5cc(Cl)ccc45)CC3)nn2)c1 here?
A: 71.6%

Q: For CCOC(=O)c1cc2c(=O)oc3ccccc3c2oc1=O, which growth is on record?
A: 120%

Q: For O=C(Nc1cc(Cl)ccc1O)c1ccc(Nc2ccnc(C(F)(F)F)c2)cc1, which growth is on record?
A: 46.3%

Q: Which growth does the source give for C=C(C)[C@@H]1CC[C@]2(C(=O)O)CC[C@]3(C)[C@H](CC[C@@H]4[C@@]5(C)C[C@@H](Cc6cn(CCO[C@@H]7O[C@H](COC(C)=O)[C@H](OC(C)=O)[C@H](OC(C)=O)[C@H]7OC(C)=O)nn6)[C@H](O)C(C)(C)[C@@H]5CC[C@]43C)[C@@H]12 here?
A: 80.7%

Q: Which growth does the source give for CC(C)CCC[C@@H](C)[C@H]1CC[C@H]2[C@@H]3CC=C4C[C@@H](C(C(=O)O)C(=O)O)CC[C@]4(C)[C@H]3CC[C@]12C here?
A: -54.8% (active)

Q: Which growth does the source give for C#CCOc1ccc2ncnc(Nc3ccc(NC(=O)CCl)cc3)c2c1 here?
A: 21.4%

Q: How did the growth turn out when CCOC(=O)C1=C(NC)OCC1=O was run?
A: 100%

Q: For COC(=O)c1c2c(c(C)[n+]([O-])c1C)C(=O)C=C(NCc1ccc(Br)cc1)C2=O, which growth is on record?
A: -77.2% (active)

Q: Which growth does the source give for CCN(CC)CCOc1ccc(-c2c(-c3ccccc3)c(=O)oc3ccccc23)cc1 here?
A: 95.5%

Q: How did the growth turn out when Nc1nc(=S)c2ncn(C3OC(COP(=O)(O)O)C(O)C3O)c2[nH]1 (configuration not stated) was run?
A: 20.1%

Q: For COc1ccc(/C=N/NC(=O)CCN2c3ccccc3Sc3ccccc32)cc1, which growth is on record?
A: 75.3%

Q: How did the growth turn out when c1cnc2[nH]cc(-c3csc(-c4cn(CCCN5CCOCC5)c5ccccc45)n3)c2c1 was run?
A: 48.7%

Q: For S=C1CCSC(=S)N1CCCN1C(=S)CCSC1=S, which growth is on record?
A: 90.5%

Q: COc1ccc(C(=O)Nc2ncc(Cc3ccc(F)cc3)s2)cc1 was tested. Which growth did it give?
A: 28.7%

Q: With C=C1C(=O)O[C@H]2[C@H]1CC/C(COC(=O)NCc1cc[nH]c1)=C\CC[C@@]1(C)O[C@@H]21 as the compound, how does the growth read?
A: 87.3%

Q: With CN(C)CCCC1(c2ccc(F)cc2)OCc2cc(-c3cccc4[nH]ccc34)ccc21 (configuration not stated) as the compound, how does the growth read?
A: 16.2%

Q: For COC(C(=O)[C@@H](O)[C@@H](C)O)[C@@H]1Cc2cc3cc(O[C@H]4C[C@@H](O[C@H]5C[C@@H](O)[C@H](O)C(C)O5)[C@H](O)C(C)O4)c(C)c(O)c3c(O)c2C(=O)[C@H]1O[C@H]1C[C@@H](O[C@H]2C[C@@H](O[C@H]3C[C@@H](O)[C@H](OC)C(C)O3)[C@@H](O)C(C)O2)[C@H](O)C(C)O1 (some centres not stated), which growth is on record?
A: -6.87% (active)

Q: How did the growth turn out when CCNc1cc(-c2cccc(OC(F)(F)F)c2)nc2ccc(N3CCCC3)cc12 was run?
A: -10.1% (active)

Q: Which growth does the source give for CCNc1nc(-c2ccc(Cl)c(OC)c2)c(-c2ccnc(NCCCNS(=O)(=O)c3ccc(Cl)cc3)n2)s1 here?
A: 61.7%

Q: Cc1nc2c(=O)[nH]c(SCC(=O)Nc3cccc(F)c3)nc2[nH]c1=O was tested. Which growth did it give?
A: 98.9%

Q: For Cc1ccc(-c2nc3nc(-c4ccc(F)cc4)nc(N4CCNCC4)c3o2)cc1, which growth is on record?
A: 77.6%

Q: Which growth does the source give for Oc1c(Cl)cc(Cl)c2ccc(Cn3cc(-c4cc(C(F)(F)F)cc(C(F)(F)F)c4)nn3)nc12 here?
A: 101%

Q: With CC[C@@H](C(=O)[C@@H](C)[C@@H](O)[C@H](C)[C@@H]1O[C@@H]([C@@H](CC)C(=O)NCCc2ccc(F)cc2)CC[C@@H]1C)C1O[C@]2(C=CC(=O)[C@]3(CC[C@@](C)([C@H]4CC[C@](O)(CC)[C@H](C)O4)O3)O2)[C@H](C)C[C@@H]1C (some centres not stated) as the compound, how does the growth read?
A: 36%

Q: c1cc2[nH]ncc2cc1-c1nc2ccc3[nH]ncc3c2c2c1CCCC2 was tested. Which growth did it give?
A: 22.7%

Q: With C#CCOc1cccc(Nc2ncnc3c(NC(=O)C=C)cccc23)c1 as the compound, how does the growth read?
A: 39%

Q: For N#Cc1cnc(NCCc2ccncc2)nc1-n1cnc2ccccc21, which growth is on record?
A: 77.3%

Q: How did the growth turn out when COc1ccc(N2CCC(=O)NC2=S)cc1 was run?
A: 107%

Q: With Oc1c(Cl)cc(Cl)c2ccc(Cn3cc(-c4cc(F)cc(F)c4)nn3)nc12 as the compound, how does the growth read?
A: 98.9%

Q: Which growth does the source give for CO/N=C(/C)c1ccc(NC(=O)CSc2nnc(-c3ccncc3)n2-c2ccccc2)cc1 here?
A: 39.2%

Q: For O=C1c2cccnc2C(=O)c2c1c(C(=O)NCCn1ccnc1)c1ccccn21, which growth is on record?
A: 14%

Q: How did the growth turn out when O=C1NC(=O)c2c1c1c3ccccc3ccc1c1[nH]c3ccc(Br)cc3c21 was run?
A: 22.3%

Q: Which growth does the source give for Cc1ccc(-c2nc3nc(-c4ccccc4)nc(N4CCNCC4)c3o2)cc1 here?
A: -92.9% (active)

Q: CC(C)(C)n1cc(-c2ccnc(NCCNS(=O)(=O)c3cccc(F)c3)c2)c(-c2ccccc2)n1 was tested. Which growth did it give?
A: 101%

Q: For Cc1c(-n2nnc(-c3nc4ccccc4s3)c2N)c(=O)n(-c2ccccc2)n1C, which growth is on record?
A: 103%
